# Assay results taken from PubChem BioAssay AID1778 (Sanford-Burnham Center for Chemical Genomics, 2009).
# Among all 290,000 compounds or so, about 260 (0.09%) were called active. No stated cut-off is given here; in the data, active means inhibition above about 50%; inactive means the rest. This excerpt belongs to a sample that is enriched for actives. Entries with a potency or affinity are not part of this list.
# Target: Kappa-type opioid receptor (Homo sapiens) (UniProt P41145)
# Test: KOR antagonists, beta-arrestin recruitment, cell-based, luminescence, uHTS (AID 1778)
# Conditions: antagonist mode, hits give high values; at 10 µM unless noted
# Kappa-type opioid receptor (Homo sapiens), sequence (P41145 whole entry, looked up): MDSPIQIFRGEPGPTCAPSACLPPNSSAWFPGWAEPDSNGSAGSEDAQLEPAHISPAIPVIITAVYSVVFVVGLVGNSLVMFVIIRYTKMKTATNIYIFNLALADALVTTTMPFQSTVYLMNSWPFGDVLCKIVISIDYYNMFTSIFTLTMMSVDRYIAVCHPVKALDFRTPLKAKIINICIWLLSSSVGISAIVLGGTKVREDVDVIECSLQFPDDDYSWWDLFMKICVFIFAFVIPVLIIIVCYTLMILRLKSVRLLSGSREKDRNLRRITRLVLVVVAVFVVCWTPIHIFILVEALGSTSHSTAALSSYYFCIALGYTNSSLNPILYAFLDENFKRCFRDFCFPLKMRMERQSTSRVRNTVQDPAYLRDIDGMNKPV
row,Structure (SMILES),inhibition
1,COc1cc(C(=O)N/N=C(\C)c2ccccn2)cc(OC)c1OC,-6.4% (inactive)
2,O=C(NC1(C(F)(F)F)OCCO1)c1ccc(F)cc1,-28.6% [at 20 µM] (inactive)
3,CN(C(=O)COC(=O)c1cc2c(s1)CCCCC2)C1CCS(=O)(=O)C1 (stereo unspecified),31.3% (inactive)
4,O=C(CN1CCN(c2ccc(F)cc2)CC1)OCc1ccccc1,21.3% (inactive)
5,CCOC(=O)Nc1sc2nc(C)cc(C)c2c1-n1cccc1,-25.7% (inactive)
6,O=C(Nc1cccc(C(F)(F)F)c1)Oc1ccc(Cl)c2cccnc12,65.4% (active)
7,CCCNC(=S)N1CCN(c2nc(-c3ccc(C)cc3)cs2)CC1,-15.3% [at 20 µM] (inactive)
8,Cc1ccccc1N(C(=O)c1snc(C(N)=O)c1N)C(C(=O)NCc1ccccc1)c1ccc(O)cc1 (stereo unspecified),-9.4% (inactive)
9,CCOC(=O)c1cnn(-c2nc3sc4c(c3c(=O)[nH]2)CCCC4)c1N,75% (active)
10,CC(=O)Oc1ccc(C23CC4CC(CC(C4)C2)C3)cc1C(=O)O,-9% (inactive)
11,COc1ccc(CNC(=O)C2CCC(CNS(=O)(=O)c3ccc(C)cc3)CC2)cc1 (stereo unspecified),5.5% (inactive)
12,CC1=NN(c2ccccc2)C(=O)/C1=C\C=C\c1ccccc1,-34.7% (inactive)
13,COc1cccc(N=Nc2ccc3ccccc3c2O)c1,1.7% [at 20 µM] (inactive)
14,CC(C)(C)c1ccc(-n2nc(C(N)=O)c(O)cc2=O)cc1,-2% (inactive)
15,COc1ccc(OC)c2c1C(=O)c1ccccc1C2=O,-4.5% (inactive)
16,COc1ccc(CCC(N)=O)cc1OC,-31.9% (inactive)
17,Cc1ccc(OCc2ccccc2C)c([N+](=O)[O-])n1,-33% (inactive)
18,Cc1cccc(C)c1NC(=O)C1CCCN1S(=O)(=O)c1ccccc1 (stereo unspecified),-40.1% (inactive)
19,CCC1CCCCN1C(=O)CSc1nc(N)cc(N)n1 (stereo unspecified),0.8% [at 20 µM] (inactive)
20,Cc1ccc(Cl)cc1NC(=S)Nn1cnnc1,-13.2% (inactive)
21,CCCSc1cc(NCCOC(=O)CCC)c([N+](=O)[O-])c2nonc12,-2.8% (inactive)

row,Structure (SMILES),inhibition
1,O=S(=O)(NCCc1ccccc1)c1ccc(-n2cnnn2)cc1,-7.2% (inactive)
2,CCOc1ccc(N=Nc2ccc(O)c3ncccc23)cc1,32% (inactive)
3,Cc1ccc(NC(=O)CC(C)CC(=O)NCc2ccccc2)cc1Cl (stereo unspecified),-17.8% (inactive)
4,C=CCOC(=O)C(=O)/C=C/c1ccc2c(c1)Cc1ccccc1-2,-23.3% (inactive)
5,Cc1ccc(OCc2cccc(S(=O)(=O)N(C)C)c2)c([N+](=O)[O-])n1,-0.3% (inactive)
6,Cc1cc(C)cc(NC(=O)c2ccc3c(c2)CCN3S(C)(=O)=O)c1,-4.2% (inactive)
7,COc1cc(OC)c(OC)cc1/C=N/NC(=S)NCC1CCCO1 (stereo unspecified),1.1% (inactive)
8,COC(=O)c1c(NC(=O)/C=C/C(=O)O)sc(Cc2ccccc2)c1C,14.3% (inactive)
9,Cc1c(C(=O)O)[nH]c2c1C(=O)CC(c1ccc(C(C)(C)C)cc1)C2 (stereo unspecified),14.6% (inactive)
10,Cc1ccc(CNC(=O)C2CCCN(c3nc(C)cc(C)n3)C2)cc1 (stereo unspecified),-35.8% [at 20 µM] (inactive)
11,C=CCn1c(O)c(N=NC(=S)Nc2cccc(C)c2)c2ccccc21,34% (inactive)
12,CCCCC(C(=O)OCC)C(N)Cc1ccc(F)cc1 (stereo unspecified),65.2% (active)
13,Oc1ccc(N=Nc2ccc3c(c2)OCO3)c2ccccc12,85.1% (active)
14,Cc1cc(OCC(=O)Nc2ccc(S(=O)(=O)N3CCN(C)CC3)cc2)ccc1Br,3.2% (inactive)
15,O=C(NNC(=O)C1CC=CCC1C(=O)O)c1cccs1 (stereo unspecified),30.6% (inactive)
16,CC(C)(C)C1CCC(=NNC(=S)Nc2cccnc2)CC1 (stereo unspecified),11.2% (inactive)
17,Cc1ccccc1N(C(=O)Cn1nnc(-c2cccs2)n1)C(C(=O)NCCC(C)C)c1ccco1 (stereo unspecified),23.7% (inactive)
18,CC1(C)CC(=O)C(N=Nc2cccc(S(=O)(=O)N3CCOCC3)c2)=C(O)C1,-0.5% (inactive)
19,O=C1c2cccc3cccc(c23)C(=O)N1/N=C/c1ccc(O)cc1O,-17.5% (inactive)
20,COCCN(C(=O)c1cccc(OC)c1)c1nnc(-c2ccncc2)s1,24.5% (inactive)
21,COc1cccc(C(=O)Nc2nnc(-c3cccs3)o2)c1,-17.8% (inactive)

row,Structure (SMILES),inhibition
1,O=C(N/N=C(\c1ccccc1)c1cccnc1)c1ccc(O)cc1,28.3% (inactive)
2,O=[N+]([O-])c1cc(CN2CCN(c3ccccc3)CC2)c(O)c2ncccc12,12% [at 20 µM] (inactive)
3,COC(=O)C1=CN(C2CC2)C=C(C(=O)OC)C1c1ccc(C(F)(F)F)cc1,-9.8% [at 20 µM] (inactive)
4,Cc1ccc(C(=O)N[C@@H](C)CN2C3=NC[C@H](C)N3C[C@H]2Cc2ccc(O)cc2)cc1Br,45.3% (inactive)
5,CC(C)NS(=O)(=O)c1ccc(CCC(=O)Nc2ccc3c(c2)OCCO3)cc1,7.5% (inactive)
6,Cc1ccccc1Cn1cc(NC(=O)CCCn2nc([N+](=O)[O-])cc2C)cn1,16.3% (inactive)
7,COc1ccc(NC(=O)/C(Cl)=C(/Cl)S(=O)Cc2ccc(Cl)cc2)cn1 (stereo unspecified),48.8% (inactive)
8,CN(CCCNC(=O)C1CCN(S(=O)(=O)N2CCC3(CC2)OCCO3)CC1)Cc1ccccc1,-79.2% (inactive)
9,CCOc1cc(CNC2CCCC2)cc(Cl)c1OCc1ccc(F)cc1,-17.1% (inactive)
10,COc1cccc2sc(Nc3nc(-c4cc5ccccc5oc4=O)cs3)nc12,-2.1% (inactive)
11,C/C(=C\c1ccc(F)cc1)C(=O)c1c(C)cc(C)[nH]c1=O,5.1% (inactive)
12,O=C(CSc1nc2ccsc2c(=O)n1CC1CCC(C(=O)O)CC1)c1ccc(F)cc1 (stereo unspecified),18.5% (inactive)
13,O=C(NCc1cccnc1)C1c2ccccc2C(=O)N1C1CCCCCC1 (stereo unspecified),-16.6% (inactive)
14,CSc1sc2ccccc2[n+]1CCCS(=O)(=O)[O-],21.2% (inactive)
15,Cc1cc(C(=O)Nc2ccc(Br)cc2)cs1,9.2% (inactive)
16,CC(C)(C)C1CCc2c(sc(NC(=O)c3cccs3)c2C(N)=O)C1 (stereo unspecified),-55.5% (inactive)
17,CCCN(CCC)CC(O)Cn1cc(/C=C/C(=O)c2ccccc2)c2ccccc21 (stereo unspecified),19% (inactive)
18,C=CCn1c(O)c(N=NC(=S)Nc2cccc(OC)c2)c2ccccc21,52.2% (active)
19,Cc1nn(C)cc1CNC(=O)C1(C)CC1(Cl)Cl (stereo unspecified),11.1% (inactive)
